Compound activity as filed in PubChem.
This excerpt belongs to a sample that is enriched for hits.
mcGAS RapidFire: mouse cGAS inhibition by mass spec; Q8C6L5; recombinant mouse cGAS, cGAMP by RapidFire MS; 130,000 compounds, 0.18% hits; inhibition, % at 12.5 µM;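 active = inhibition of cGAS enzyme activity at or above 60%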;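 note: enzyme stimulated by 45 bp dsDNA with ATP and GTP substrates; cGAMP share of summed cGAMP plus half ATP and half GTP signals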
Target sequence (Q8C6L5 whole entry, looked up): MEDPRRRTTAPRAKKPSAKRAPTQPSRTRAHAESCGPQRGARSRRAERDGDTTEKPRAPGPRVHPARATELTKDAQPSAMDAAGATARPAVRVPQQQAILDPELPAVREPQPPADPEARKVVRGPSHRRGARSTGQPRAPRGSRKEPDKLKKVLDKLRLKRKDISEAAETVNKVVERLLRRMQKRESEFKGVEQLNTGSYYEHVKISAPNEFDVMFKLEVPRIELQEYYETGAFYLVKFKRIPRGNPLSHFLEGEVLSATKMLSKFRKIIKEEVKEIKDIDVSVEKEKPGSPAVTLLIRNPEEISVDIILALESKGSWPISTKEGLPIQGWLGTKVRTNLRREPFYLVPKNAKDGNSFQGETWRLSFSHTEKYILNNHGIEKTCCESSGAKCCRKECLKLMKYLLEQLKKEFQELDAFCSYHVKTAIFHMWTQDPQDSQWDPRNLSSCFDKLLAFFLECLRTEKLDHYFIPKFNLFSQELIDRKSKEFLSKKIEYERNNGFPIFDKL
Large screens that a line does not name were inactive; ! = a repeat was not active.

CCCCC(C)n1[nH]c(=O)cc1N (centres undefined)	mcGAS RapidFire 63
O=C(Nc1n[nH]c(=S)s1)c1ccco1	none
CC(C)N(Cc1ccccn1)S(=O)(=O)c1c[nH]c(C(=O)N2CCCC2)c1	none
CCCCC(=O)Nc1ccc(N2CCOCC2)cc1	none
Cc1cccc(C(=O)N2CCCC(N3CCN(c4cccc(Cl)c4)CC3)C2)c1 (centres undefined)	none
COc1ccc(Cl)c(S(=O)(=O)NC(C)c2nc(C)cs2)c1 (centres undefined)	none
O=C(COc1ccc(F)cc1Cl)Nc1ccnn1C1CCCC1	none
O=C1c2c(O)ccc(O)c2C(=O)c2c(NCCNCCO)ccc(NCCNCCO)c21	mcGAS RapidFire 83!
Cc1cc(C)c(C)c(S(=O)(=O)N2CCn3cccc3C2C)c1C (centres undefined)	none
CC(c1nc(-c2cccs2)no1)N1CCC(c2ccccc2)CC1 (centres undefined)	none
c1ccc2c(c1)OCC(c1nn3c(CN4CCOCC4)nnc3s1)O2 (centres undefined)	none
Cc1ccc(NS(=O)(=O)c2c(C)c(C)c(C)c(C)c2C)c(C)c1O	none
CN(C(=O)c1nc(Cl)ccc1Cl)C1C2CC3CC(C2)CC1C3 (centres undefined)	none
O=[N+]([O-])C(C1=NCCO1)/C(Cl)=C(/Cl)N1CCOCC1 (centres undefined)	none
O=C(Nc1nc(-c2ccc(Cl)s2)cs1)c1cccs1	none
COc1cc(C)cc2c(C)c(C(=O)O)oc12	none
CCCCn1c(N)cc(=O)[nH]c1=O	none
CC(C)CC(NC(=O)c1cccs1)C(=O)N1CCc2c(nc[nH]c2=O)C1 (centres undefined)	none
CS(=O)(=O)c1nnnn1-c1ccccc1Cl	none
C=CCNC(=O)NC(=O)COC(=O)C=Cc1ccco1	none
O=c1c(O[C@@H]2O[C@H](CO)[C@@H](O)[C@H](O)[C@H]2O)c(-c2ccc(O)c(O)c2)oc2cc(O)cc(O)c12	none
S=c1n(CN2CCCC2)nc(C2COc3ccccc3O2)n1-c1ccccc1 (centres undefined)	none
c1ccc2c(c1)OCC(c1nn3c(CN4CCCCCC4)nnc3s1)O2 (centres undefined)	mcGAS RapidFire 70
NC(=O)NO	none
NC(=S)CC(=O)N1CCOCC1	none
COc1ccc(CNCc2cnc(-c3ccccc3C)s2)c(F)c1F	none
CN(CCNC(=O)c1ccn(-c2ccccc2Cl)n1)C1CC1	none
CC(c1nc2ccccc2c(=O)[nH]1)N1CCN(C(=O)c2ccccc2)CC1 (centres undefined)	none
CN1C(CCl)Nc2cc(Cl)c(S(N)(=O)=O)cc2S1(=O)=O (centres undefined)	none
N#Cc1cccc(NCc2nc(-c3cccs3)no2)c1	none
CCCCCC(C)n1[nH]c(=O)c2c(C)cc(C)nc21 (centres undefined)	none
OCc1cn(-c2ccccc2Cl)nn1	mcGAS RapidFire 94
c1ccc(-c2ccc(-c3[nH]ncc3CN3CCSCC3)cc2)cc1	none
CN(CCc1cnn(C)c1)C(=O)CC1C(=O)NCCN1Cc1ccc(-c2ccccc2)cc1 (centres undefined)	none
CCn1c(SCC(=O)N2CC(=O)Nc3ccccc32)nc2ccccc21	none
NC(=O)CC(N)=S	mcGAS RapidFire 92
O=C1C=CC(=O)N1c1cc(Cl)cc(Cl)c1	mcGAS RapidFire 67
CNC(=O)c1nnc2n1CCN(C(=O)c1ccc3occc3c1)C2	none
O=C(O)c1cc(O)c2c(O)c3c(O[C@H]4O[C@H](CO)[C@@H](O)[C@H](O)[C@H]4O)cccc3c(-c3c4cc(C(=O)O)cc(O)c4c(O)c4c(O[C@H]5O[C@H](CO)[C@@H](O)[C@H](O)[C@H]5O)cccc34)c2c1	mcGAS RapidFire 82!
Cc1nc(NS(=O)(=O)c2ccccc2)sc1C(=O)NCc1c(F)cccc1F	none
CC(C)n1nccc1NC(=O)COc1ccccc1C#N	none
O=C1NC(O)C(O)N1c1ccccc1 (centres undefined)	none
Cc1ccccc1CSCC(=O)NCCSC1CCCCC1	none
CN(CC(=O)Nc1ccc(N2CCOCC2)cc1)C(=O)COc1ccccc1C#N	mcGAS RapidFire 69
Cc1ccsc1C(=O)N1CCCC(N2CCN(Cc3ccc4c(c3)OCO4)CC2)C1 (centres undefined)	none
NS(=O)(=O)c1cc2c(cc1Cl)NCNS2(=O)=O	none
COc1ccc2nc3cc(Cl)ccc3c(Nc3cc(CN4CCCC4)c(O)c(CN4CCCC4)c3)c2n1	none
Cc1cc(OCC(=O)NNC(=O)c2ccc(F)cc2)cc(C)c1Cl	none
O=C(Nc1n[nH]c(=S)s1)c1cccs1	mcGAS RapidFire 76
CCC1NC(=O)c2cc(S(N)(=O)=O)c(Cl)cc2N1 (centres undefined)	mcGAS RapidFire 94
CN(C)c1ccc(C=CC(=O)c2ccc(S(=O)(=O)N3CCCCCC3)cc2)cc1[N+](=O)[O-]	none
CCN(CC)CCCC(C)Nc1c2ccc(Cl)cc2nc2ccc(OC)cc12 (centres undefined)	mcGAS RapidFire 68!
CCN(CC)CCCC(C)NCc1ccccc1OC (centres undefined)	none
N#Cc1ccc(NC(=O)Cn2cnc3sc4c(c3c2=O)CCCC4)cc1	none
OC[C@H]1O[C@@H](Oc2ccc(O)cc2)[C@H](O)[C@@H](O)[C@@H]1O	none
CC1CN(C(=O)c2ccccc2)OC(c2ccc(Cl)cc2Cl)O1 (centres undefined)	none
